Hits are enriched below; roughly 2.8% of the tested compounds scored in any of these assays.
Mcl1 Noxa PPI = disrupts binding of human Mcl-1 to Noxa peptide | Q07820 | TR-FRET Mcl-1/Noxa peptide binding, 2 h | inhibition, % at 21.7 µM | 220,000 compounds, 1.5% hits | AID 1022;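 active = compounds that cut the protein-peptide binding signal by more than 50% relative to plate controls in a single-dose test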;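 note: His-tagged Mcl-1 with rhodamine Noxa BH3 peptide and terbium anti-His antibody; 0% = Mcl-1 plus Noxa peptide wells and 100% = peptide-only wells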
Target sequence (Q07820 whole entry, looked up): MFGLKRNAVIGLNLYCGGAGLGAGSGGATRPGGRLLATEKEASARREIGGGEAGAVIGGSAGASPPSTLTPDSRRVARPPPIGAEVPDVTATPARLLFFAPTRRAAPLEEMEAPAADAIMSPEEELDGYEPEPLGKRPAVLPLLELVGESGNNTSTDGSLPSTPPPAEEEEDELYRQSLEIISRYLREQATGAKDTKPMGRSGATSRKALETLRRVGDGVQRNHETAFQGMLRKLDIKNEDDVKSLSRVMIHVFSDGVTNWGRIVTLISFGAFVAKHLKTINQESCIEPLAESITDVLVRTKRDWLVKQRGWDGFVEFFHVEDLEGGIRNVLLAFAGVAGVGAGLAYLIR
TNF death inh = blocks TNF-alpha induced death of Jurkat FADD-/- cells; Jurkat FADD-/- TNF necroptosis rescue, ATP luminescence, 24 h; 0 = TNF only, 100 = no-TNF cells; 220,000 compounds, 0.068% hits; activation (protection from cell death), % at 10 µM;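 active = activation, meaning protection from cell death, of at least 50% relative to plate controls; inactive = activation below 50%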;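 note: necroptosis triggered by 40 ng/mL TNF-alpha added together with compound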
Mcl1-Bid inh = disrupts binding of human Mcl-1 to Bid peptide; 220,000 compounds, 0.97% hits; inhibition, % at 21.7 µM; Q07820; TR-FRET Mcl-1/Bid-Dy647 peptide binding, 1536-well;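 active = compounds that cut the binding signal by more than half at the single screening dose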;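 note: His-tagged Mcl-1 with europium anti-His antibody binding Bid BH3 peptide; 0% = Mcl-1 plus peptide wells and 100% = peptide-only wells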
Calpain2 inh = blocks pig calpain II enzyme activity. purified calpain II, fluorogenic peptide substrate, 30 min. inhibition, % at 16 µM. 220,000 compounds, 0.37% hits;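 active = inhibition above about 50%, limit read from the data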
zVAD death inh = blocks zVAD induced death of L929 cells; AID 1377; L929 zVAD necroptosis rescue, ATP luminescence, 24 h; with zVAD 60 µM; viability rescue, % at 10 µM; 220,000 compounds, 0.38% hits;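 active = activation, scaled between plate controls, above about 75%, limit read from the data; inactive = activation under that limit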;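 note: 0% = zVAD with DMSO and 100% = DMSO alone without zVAD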
Mcl-1 Bim block = inhibitors of Bim-Mcl-1 interaction, human; Q07820; Bead-based flow cytometry, Bim peptide-Mcl-1 binding; inhibition, % at 10 µM; 190,000 compounds, 0.1% hits; AID 1009; in the data active = inhibition above about 40%;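 note: 0% = no compound tracer wells and 100% = peptide blocker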
* = called active by the depositor; . = no result given.

SMILES	Mcl1 Noxa PPI	TNF death inh	Mcl1-Bid inh	Calpain2 inh	zVAD death inh	Mcl-1 Bim block
CCCCNC(=O)NS(=O)(=O)c1ccc(NS(=O)(=O)c2ccccc2)cc1	-4.4	-0.1	-5.2	-16.4	1.1	0.0
O=C1[C@H]2[C@@H](C(=O)N1c1cccc3ccccc13)C1(C(=O)c3ccccc3C1=O)N1CCC[C@@H]21	64.0*	-4.4	-26.0	-62.4	-0.1	-6.0
CC(NC(=O)CCCCCCN1C(=O)c2ccccc2C1=O)c1ccc2c(c1)CCCC2 (centres undefined)	-2.8	1.7	-4.9	38.7	0.6	-3.0
CN(C)c1ccc(NC(=O)/C=C/c2c(Cl)cccc2Cl)cc1	82.6*	-0.5	9.2	21.6	35.2	-8.0
O=C(O)/C(=C\c1cccc([N+](=O)[O-])c1)c1ccc(S(=O)(=O)N2CCCCC2)s1	43.9	1.6	4.5	32.4	0.1	.
O=C(CSc1n[nH]c(=O)[nH]c1=O)Nc1ccc2c(c1)C(=O)c1ccccc1C2=O	101.4*	3.5	60.5*	-17.9	2.0	.
O=C(CN1CCCCCC1)NN(Cc1ccccc1)c1ccccc1	22.1	-3.0	26.2	17.6	-1.0	.
COc1ccc(NC(C)C(=O)Nc2ccc(C#N)cc2)cc1Cl (centres undefined)	92.3*	5.5	88.9*	-144.3	-0.6	0.0
COc1cccc(N=Nc2c(N)[nH]n3c(=O)cc(-c4ccccc4)nc23)c1	29.3	-6.4	56.1*	-184.3	1.1	3.0
O=C(OCc1cc(=O)n2c(n1)sc1ccccc12)c1ccc(O)cc1O	41.2	-0.1	-15.2	-42.1	1.2	0.0
CCS(=O)(=O)Nc1ccc2[nH]c(=O)[nH]c2c1	10.2	-0.1	-20.8	15.3	4.1	-1.0
Cc1cc(C)nc(N2CCC(C(=O)NNC(=O)c3ccc(Cl)cc3)CC2)n1	-18.4	-1.4	-50.9	-25.3	-0.1	.
COC(C(=O)Nc1ccc(F)cc1)c1ccccc1 (centres undefined)	0.6	97.7*	0.7	17.5	.	-3.0
CC(=O)OCCNc1cc(N2CCN(C)CC2)c2noc3c2c1C(=O)c1ccccc1-3	32.5	1.5	-43.1	-57.7	17.6	-2.0
Cc1cccc(OCCN2C(=O)c3ccccc3C2=O)c1	5.3	0.1	-16.7	18.7	-0.7	0.0
O=C(O)CN1C(=O)/C(=C/c2ccc(SCc3ccccc3)o2)SC1=S	-17.7	-11.8	1.9	29.8	-0.3	2.0
CN(C)CCCN(CCCN(C)C)C(=S)Nc1ccc(S(=O)(=O)N2CCOCC2)cc1	4.6	-1.6	-30.2	5.7	0.3	.
O=C(COc1ccc(Cl)cc1Cl)NCC(=O)N/N=C/c1c[nH]c2ccccc12	58.5*	1.6	20.5	5.0	1.4	-5.0
COc1cc(SC)ccc1C(=O)N1CCN(c2ccccc2)CC1	82.3*	0.6	-43.7	14.0	3.8	0.0
O=C(OCc1cc(=O)n2c(n1)sc1ccccc12)c1cccc(O)c1	66.8*	0.4	29.8	-37.4	0.0	-5.0
Cc1ccc(CNC(=O)c2ccc3c(=O)[nH]c4c(C(=O)NCC5CCCO5)sc(=S)n4c3c2)cc1 (centres undefined)	73.7*	1.0	17.1	46.4	1.9	0.0
COc1cc(CC(C#N)(CO)c2nc3ccccc3[nH]2)ccc1OC(F)F (centres undefined)	13.0	2.1	5.5	27.7	0.6	7.0
O=C(c1ccco1)[C@@H]1[C@@H]2C(=O)N(c3ccc(F)cc3)C(=O)[C@@H]2[C@H]2C=Cc3ccccc3N21	73.0*	-5.0	24.2	-63.9	-0.9	5.0
COCC(O)CSc1nc(C)[nH]c1[N+](=O)[O-] (centres undefined)	25.7	1.2	86.7*	-16.5	1.8	0.0
COc1ccc(C2SCC(=O)N2CCCN(C)C)cc1 (centres undefined)	5.8	-0.1	91.5*	-6.2	0.6	-1.0
SMILES	Mcl1 Noxa PPI	TNF death inh	Mcl1-Bid inh	Calpain2 inh	zVAD death inh	Mcl-1 Bim block
CC1CN(c2ccc(NC(=O)c3ccco3)cc2C(=O)O)CC(C)O1 (centres undefined)	3.9	2.2	-10.6	-3.0	1.1	.
Cc1[nH]c2ccccc2c1C(c1ccncc1)N1CCC(C)CC1 (centres undefined)	0.2	3.4	-11.8	-33.8	10.7	-2.0
Cc1ccccc1C(=O)NC(CC(C)C)C(=O)OCC(=O)c1c(N)n(C)c(=O)n(C)c1=O (centres undefined)	6.0	-0.3	-39.9	-18.4	1.8	0.0
Cc1ccccc1NC(=O)CSc1ccsc1[N+](=O)[O-]	71.3*	4.4	-60.8	-12.4	0.4	-5.0
O=S(=O)(NCc1cn2ccccc2n1)c1cc(F)ccc1F	10.5	0.9	-10.2	-3.7	0.6	-6.0
O=C(Cc1ccc(F)cc1)Nc1nnc(SCC(=O)NC2CCCC2)s1	0.7	0.6	71.7*	-12.7	10.8	0.0
Cc1cc(C)cc(NC(=O)OCCN2CCN(Cc3ccccc3)CCC2=O)c1	3.5	1.7	-1.1	2.9	4.2	-1.0
CCN(CC)S(=O)(=O)c1ccc(C)c(N=C=S)c1	10.6	-0.9	-18.3	17.8	-0.3	-2.0
Cc1ccc(OCc2ccc(C(=O)Nc3nc4ccccc4n3Cc3ccccc3)o2)c([N+](=O)[O-])c1	28.4	-1.5	68.0*	-87.1	-1.3	-2.0
O=C(Cc1coc2cc3c(cc12)CCC3)OCc1cc(=O)n2c(n1)sc1ccccc12	51.3*	0.0	-16.1	-18.1	0.0	-3.0
COc1ccc(C(=O)Nc2ncc3c(n2)CC(c2ccco2)CC3=O)cc1 (centres undefined)	52.5*	-1.4	-24.6	4.7	0.3	1.0
Cc1nn(Cc2ccccc2)c(C)c1NC(=O)CSc1nc(-c2ccccc2)nc2c1cnn2-c1ccccc1	27.8	-0.1	79.7*	15.0	0.4	0.0
COc1cccc(CC2(CO)CCCN(CC3=Cc4cc(Cl)ccc4OC3)C2)c1 (centres undefined)	9.7	0.5	-16.2	-23.7	1.0	-1.0
COC(=O)C1=C(C)C(c2ccc(OC)cc2OC)NC(=O)N1 (centres undefined)	3.9	-2.8	64.5*	15.1	-0.4	3.0
Fc1ccc(C2=NNC(=NCc3ccccc3)SC2)cc1F	14.2	51.2*	-9.0	-22.9	57.2	2.0
Cc1cccc(N2CCN(C(=O)Cn3c(=O)[nH]c4ccsc4c3=O)CC2C)c1 (centres undefined)	8.0	0.0	-8.8	2.3	0.2	0.0
O=C(NC(=S)Nn1cnc2c(cnn2-c2ccccc2)c1=O)c1ccccc1	-31.0	2.8	-109.7	-11.3	2.6	-4.0
Cc1ccc(C(=O)Nc2ccc(NC(=O)c3cccs3)cc2)cc1[N+](=O)[O-]	18.3	2.3	13.6	-10.6	-0.3	-3.0
CC(NCc1ccc(-c2ccccc2)cc1)C(O)c1ccccc1 (centres undefined)	13.8	-0.4	4.7	9.0	3.5	36.0
N#Cc1c(NC(=O)CSc2ncnc3sccc23)oc(-c2ccco2)c1-c1ccco1	96.9*	-2.4	-34.5	-160.8	2.2	3.0
COc1ccc(/C=c2\s/c(=C\C(=O)C(C)(C)C)[nH]c2=O)cc1O	57.6*	7.9	-58.5	11.9	-0.7	.
Cc1cc(C)c(S(=O)(=O)ON2C(=O)c3ccccc3C2=O)cc1C	72.3*	-1.1	-16.9	13.1	-0.1	2.0
COc1ccc2nc(Cl)c(C#N)cc2c1	-8.9	0.9	-6.4	-37.8	-1.4	0.0

High-throughput results deposited in PubChem BioAssay by several laboratories.
